Bioassay records deposited in PubChem BioAssay by National Center for Advancing Translational Sciences (NCATS).
In the library only some 3.6% were active in any assay of this set; here they are far more common.
NTMT1 inhibitor = Primary qHTS for Inhibitors of N-terminal methyltransferase 1 (NTMT1): MTaseGlo Assay; N-terminal Xaa-Pro-Lys N-methyltransferase 1 (Homo sapiens), Q9BV86; NTMT1 MTase-Glo SAH luminescence, purified enzyme; Potency, µM (series often up to 114 µM), hits mostly inhibitors; actives 2.5% (n = 59,000); AID 1645870, 2021; further: nearly all actives have a fitted effect of over 65% in size
Target sequence (Q9BV86 whole entry, looked up): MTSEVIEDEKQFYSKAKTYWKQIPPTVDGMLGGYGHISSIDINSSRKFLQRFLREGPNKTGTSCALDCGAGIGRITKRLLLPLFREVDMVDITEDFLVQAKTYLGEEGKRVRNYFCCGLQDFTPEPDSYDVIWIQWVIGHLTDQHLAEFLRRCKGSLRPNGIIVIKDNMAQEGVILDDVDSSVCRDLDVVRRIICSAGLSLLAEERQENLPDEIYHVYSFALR
GALC G270D up = A Novel Cell-Based Assay to Identify Small Molecules for B -Galactocerebrosidase. 145M-Twi-hGALC-G270D cells (Twitcher mouse brain line with human GALC G270D), HMU-beta-Gal fluorescence, 48 h. Potency, µM (titrated, usually from 57.5 µM), actives largely listed as activators. actives 0.1% (n = 45,000); further: nearly all actives have a fitted effect of over 65% in size
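Brain-derived Twitcher mouse 145M-Twi cells stably expressing human GALC-G270D or wild-type GALC, treated live, then residual GALC activity read by fluorescence of HMU-b-Gal substrate (0.1 mM final) in citrate-phosphate buffer pH 5.2 with sodium taurocholate. Signal increase indicates enhancement.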
GPR32 ag = qHTS for Agonists of Human Resolvin D1 Receptor DRV1 | Probable G-protein coupled receptor 32 (Homo sapiens), O75388 | CHO-K1 GPR32 beta-arrestin PathHunter luminescence, 90 min; zero percent set by DMSO-only wells | activation, % at 76.9 µM | actives 2.5% (n = 48,000) | AID 1346428, 2018;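 active means activation of at least 60% and not above a set upper limit, about 1 call in 100 departs from these limits; inconclusive means activation of 40% to 60%, or above that upper limit; inactive means activation under 40%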
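Readings come from a cell-based beta-arrestin complementation format: CHO-K1 GPR32 stable cells (2,500/well) treated 90 min with compounds, then beta-Gal substrate added for 1 h before chemiluminescence imaging.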
DYRK1A inh = Assay for Inhibitors of Dual-Specificity Tyrosine-(Y)-Phosphorylation Regulated Kinase 1A (Kinase-Glo assay); shares compounds with NTMT1 inhibitor; AID 2705, 2010; Potency, µM (top dose mostly 76.9 µM), most hits filed as inhibitors; recombinant DYRK1A, Kinase-Glo ATP depletion luminescence; actives 80% (n = 100)
NNMT counter = Counterscreen qHTS for Inhibitors of N-terminal methyltransferase 1 (NTMT1): NNMT MTaseGlo assay; Potency, µM (doses to about 57.1 µM), usual class: inhibitors; NNMT MTase-Glo luminescence, SAH detection; shares compounds with NTMT1 inhibitor; actives 10% (n = 120)
Numbers stand for hits; [ ] = remark or other dose. Unless noted, the call rests on the fitted dose curve; in most records, active means well fitted curve in the direction sought with a large enough effect; inconclusive means small, poorly fitted or top-dose-only effect, or another doubt; inactive means no such curve, though single readings can be large; an effect the other way counts as inactive or inconclusive.

What do the screens show for `C/C=C/C=C/C=C/C(=O)O[C@@H]1C=C2COC(=O)[C@]2(O)[C@@]2(C)CCCC(C)(C)[C@H]12`?
NTMT1 inhibitor: inactive; NNMT counter: inactive

How did Cc1nc(CN(C)c2ncnc3ccc(-c4ccc5c(c4)OCO5)cc23)cs1 do in these assays?
NTMT1 inhibitor: 7.9µM; DYRK1A inh: 0.041µM

What do the screens show for `CCOC(=O)C1=C(C)NC(C)=C(C(=O)OC)C1c1cccc([N+](=O)[O-])c1` (stereo not drawn)?
NTMT1 inhibitor: inactive; GALC G270D up: inactive; GPR32 ag: inactive

How did C=C1[C@H](OC(C)=O)[C@H]2[C@@H](OC(C)=O)C(C)C[C@]2(OC(C)=O)C(=O)[C@H](C)/C=C/C(C)(C)C(=O)[C@H](OC(=O)C(C)C)[C@H]1OC(C)=O (stereo partly drawn) do in these assays?
NTMT1 inhibitor: inactive[12.6 µM]

Results for CC1Oc2cc(cnc2N)-c2c(nn(C)c2C#N)CN(C)C(=O)c2ccc(F)cc21 (stereo not drawn) ?
NTMT1 inhibitor: inactive

What do the screens show for `CCCCc1ccc(-c2ccc(=O)n(CC(=O)NCCc3ccccc3)n2)cc1`?
NTMT1 inhibitor: inactive

What do the screens show for `COC(=O)C1=C(C)NC(C)=C(C(=O)O[C@@H]2CCCN(Cc3ccccc3)C2)[C@@H]1c1cccc([N+](=O)[O-])c1`?
NTMT1 inhibitor: inconclusive; GALC G270D up: inactive; GPR32 ag: inactive; NNMT counter: inactive
